# Data: the supplement of paper PMC4466140
# Target: SpBzz1-D2
# Assay: SPOT peptide array binding signal intensity (averaged, normalized) (arbitrary units (background-subtracted, floor 0; scale differs between SH3 domains)); higher = stronger binding of the SH3 domain to the peptide
# How it was run: (§1)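 GST-SH3 fusions from four yeast species, purified on glutathione Sepharose, were incubated at 10 μg/ml overnight at 4°C on membranes of synthetic 15-mer peptides in which cysteines were replaced with serines. Binding signal is the normalized, background-subtracted spot intensity averaged over replicates, in domain-specific arbitrary units.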
row,Binder,SPOT peptide array binding signal intensity
1,LLIRWLILMPLVGSR,13.5
2,HGKRRAPLLLAKLDV,≤ 0

# Target: SpCyk3
# Assay: as above
# How it was run: as §1
row,Binder,SPOT peptide array binding signal intensity
1,LLIRWLILMPLVGSR,25
2,HGKRRAPLLLAKLDV,18

# Target: SpHof1
# Assay: as above
# How it was run: as §1
row,Binder,SPOT peptide array binding signal intensity
1,LLIRWLILMPLVGSR,306
2,HGKRRAPLLLAKLDV,31.2

# Target: SpHof1-2
# Assay: as above
# How it was run: as §1
row,Binder,SPOT peptide array binding signal intensity
1,LLIRWLILMPLVGSR,75.2
2,HGKRRAPLLLAKLDV,4.25

# Target: SpHof1-3
# Assay: as above
# How it was run: as §1
row,Binder,SPOT peptide array binding signal intensity
1,LLIRWLILMPLVGSR,2420
2,HGKRRAPLLLAKLDV,242

# Target: SpHse1
# Assay: as above
# How it was run: as §1
row,Binder,SPOT peptide array binding signal intensity
1,LLIRWLILMPLVGSR,2700
2,HGKRRAPLLLAKLDV,235

# Target: SpLsb1
# Assay: as above
# How it was run: as §1
row,Binder,SPOT peptide array binding signal intensity
1,LLIRWLILMPLVGSR,2
2,HGKRRAPLLLAKLDV,≤ 0

# Target: SpLsb4
# Assay: as above
# How it was run: as §1
row,Binder,SPOT peptide array binding signal intensity
1,LLIRWLILMPLVGSR,341
2,HGKRRAPLLLAKLDV,21.5

# Target: SpMyo1
# Assay: as above
# How it was run: as §1
row,Binder,SPOT peptide array binding signal intensity
1,LLIRWLILMPLVGSR,18
2,HGKRRAPLLLAKLDV,2

# Target: SpNbp2
# Assay: as above
# How it was run: as §1
row,Binder,SPOT peptide array binding signal intensity
1,LLIRWLILMPLVGSR,1450
2,HGKRRAPLLLAKLDV,63.5

# Target: SpPex13
# Assay: as above
# How it was run: as §1
row,Binder,SPOT peptide array binding signal intensity
1,LLIRWLILMPLVGSR,232
2,HGKRRAPLLLAKLDV,10

# Target: SpRvs167
# Assay: as above
# How it was run: as §1
row,Binder,SPOT peptide array binding signal intensity
1,LLIRWLILMPLVGSR,37.7
2,HGKRRAPLLLAKLDV,≤ 0

# Target: SpSla1-D1-D2
# Assay: as above
# How it was run: as §1
row,Binder,SPOT peptide array binding signal intensity
1,LLIRWLILMPLVGSR,≤ 0
2,HGKRRAPLLLAKLDV,≤ 0

# Target: SpSla1-D3
# Assay: as above
# How it was run: as §1
row,Binder,SPOT peptide array binding signal intensity
1,LLIRWLILMPLVGSR,120
2,HGKRRAPLLLAKLDV,2

# Target: AgAbp1
# Assay: as above
# How it was run: as §1
row,Binder,SPOT peptide array binding signal intensity
1,HGKRRAPLLLAKLDV,19

# Target: AgBbc1
# Assay: as above
# How it was run: as §1
row,Binder,SPOT peptide array binding signal intensity
1,HGKRRAPLLLAKLDV,2

# Target: AgBem1-D1
# Assay: as above
# How it was run: as §1
row,Binder,SPOT peptide array binding signal intensity
1,HGKRRAPLLLAKLDV,26

# Target: AgBzz1-D1
# Assay: as above
# How it was run: as §1
row,Binder,SPOT peptide array binding signal intensity
1,HGKRRAPLLLAKLDV,82

# Target: AgBzz1-D2
# Assay: as above
# How it was run: as §1
row,Binder,SPOT peptide array binding signal intensity
1,HGKRRAPLLLAKLDV,34.5

# Target: AgCyk3
# Assay: as above
# How it was run: as §1
row,Binder,SPOT peptide array binding signal intensity
1,HGKRRAPLLLAKLDV,7

# Target: AgFus1
# Assay: as above
# How it was run: as §1
row,Binder,SPOT peptide array binding signal intensity
1,HGKRRAPLLLAKLDV,93

# Target: AgHof1
# Assay: as above
# How it was run: as §1
row,Binder,SPOT peptide array binding signal intensity
1,HGKRRAPLLLAKLDV,13.5

# Target: AgHse1
# Assay: as above
# How it was run: as §1
row,Binder,SPOT peptide array binding signal intensity
1,HGKRRAPLLLAKLDV,145

# Target: AgLsb1
# Assay: as above
# How it was run: as §1
row,Binder,SPOT peptide array binding signal intensity
1,HGKRRAPLLLAKLDV,≤ 0

# Target: AgLsb4
# Assay: as above
# How it was run: as §1
row,Binder,SPOT peptide array binding signal intensity
1,HGKRRAPLLLAKLDV,29.5

# Target: AgMyo5
# Assay: as above
# How it was run: as §1
row,Binder,SPOT peptide array binding signal intensity
1,HGKRRAPLLLAKLDV,3

# Target: AgNbp2
# Assay: as above
# How it was run: as §1
row,Binder,SPOT peptide array binding signal intensity
1,HGKRRAPLLLAKLDV,58

# Target: AgRvs167
# Assay: as above
# How it was run: as §1
row,Binder,SPOT peptide array binding signal intensity
1,HGKRRAPLLLAKLDV,6.67

# Target: AgSho1
# Assay: as above
# How it was run: as §1
row,Binder,SPOT peptide array binding signal intensity
1,HGKRRAPLLLAKLDV,6

# Target: AgSla1-D1-D2
# Assay: as above
# How it was run: as §1
row,Binder,SPOT peptide array binding signal intensity
1,HGKRRAPLLLAKLDV,94.5

# Target: AgSla1-D3
# Assay: as above
# How it was run: as §1
row,Binder,SPOT peptide array binding signal intensity
1,HGKRRAPLLLAKLDV,20

# Target: CaAbp1-D1
# Assay: as above
# How it was run: as §1
row,Binder,SPOT peptide array binding signal intensity
1,HGKRRAPLLLAKLDV,499

# Target: CaAbp1-D2
# Assay: as above
# How it was run: as §1
row,Binder,SPOT peptide array binding signal intensity
1,HGKRRAPLLLAKLDV,238

# Target: CaBbc1
# Assay: as above
# How it was run: as §1
row,Binder,SPOT peptide array binding signal intensity
1,HGKRRAPLLLAKLDV,57.8

# Target: CaBem1-D1
# Assay: as above
# How it was run: as §1
row,Binder,SPOT peptide array binding signal intensity
1,HGKRRAPLLLAKLDV,44

# Target: CaBzz1-D1
# Assay: as above
# How it was run: as §1
row,Binder,SPOT peptide array binding signal intensity
1,HGKRRAPLLLAKLDV,94

# Target: CaBzz1-D2
# Assay: as above
# How it was run: as §1
row,Binder,SPOT peptide array binding signal intensity
1,HGKRRAPLLLAKLDV,51.8

# Target: CaCyk3
# Assay: as above
# How it was run: as §1
row,Binder,SPOT peptide array binding signal intensity
1,HGKRRAPLLLAKLDV,37

# Target: CaFus1
# Assay: as above
# How it was run: as §1
row,Binder,SPOT peptide array binding signal intensity
1,HGKRRAPLLLAKLDV,312

# Target: CaHof1
# Assay: as above
# How it was run: as §1
row,Binder,SPOT peptide array binding signal intensity
1,HGKRRAPLLLAKLDV,≤ 0

# Target: CaHse1
# Assay: as above
# How it was run: as §1
row,Binder,SPOT peptide array binding signal intensity
1,HGKRRAPLLLAKLDV,7.75

# Target: CaLsb1
# Assay: as above
# How it was run: as §1
row,Binder,SPOT peptide array binding signal intensity
1,HGKRRAPLLLAKLDV,0.25

# Target: CaLsb4
# Assay: as above
# How it was run: as §1
row,Binder,SPOT peptide array binding signal intensity
1,HGKRRAPLLLAKLDV,26

# Target: CaMyo5
# Assay: as above
# How it was run: as §1
row,Binder,SPOT peptide array binding signal intensity
1,HGKRRAPLLLAKLDV,4

# Target: CaNbp2
# Assay: as above
# How it was run: as §1
row,Binder,SPOT peptide array binding signal intensity
1,HGKRRAPLLLAKLDV,1060

# Target: CaRvs167
# Assay: as above
# How it was run: as §1
row,Binder,SPOT peptide array binding signal intensity
1,HGKRRAPLLLAKLDV,7.67

# Target: CaRvs167-3
# Assay: as above
# How it was run: as §1
row,Binder,SPOT peptide array binding signal intensity
1,HGKRRAPLLLAKLDV,17.5

# Target: CaSho1
# Assay: as above
# How it was run: as §1
row,Binder,SPOT peptide array binding signal intensity
1,HGKRRAPLLLAKLDV,95

# Target: CaSla1-D1-D2
# Assay: as above
# How it was run: as §1
row,Binder,SPOT peptide array binding signal intensity
1,HGKRRAPLLLAKLDV,122

# Target: CaSla1-D3
# Assay: as above
# How it was run: as §1
row,Binder,SPOT peptide array binding signal intensity
1,HGKRRAPLLLAKLDV,8.75

# Target: ScAbp1
# Assay: as above
# How it was run: as §1
row,Binder,SPOT peptide array binding signal intensity
1,HGKRRAPLLLAKLDV,50

# Target: ScBbc1
# Assay: as above
# How it was run: as §1
row,Binder,SPOT peptide array binding signal intensity
1,HGKRRAPLLLAKLDV,12.2

# Target: ScBem1-D1
# Assay: as above
# How it was run: as §1
row,Binder,SPOT peptide array binding signal intensity
1,HGKRRAPLLLAKLDV,30

# Target: ScBzz1-D1
# Assay: as above
# How it was run: as §1
row,Binder,SPOT peptide array binding signal intensity
1,HGKRRAPLLLAKLDV,21.5

# Target: ScBzz1-D2
# Assay: as above
# How it was run: as §1
row,Binder,SPOT peptide array binding signal intensity
1,HGKRRAPLLLAKLDV,27

# Target: ScCyk3
# Assay: as above
# How it was run: as §1
row,Binder,SPOT peptide array binding signal intensity
1,HGKRRAPLLLAKLDV,102

# Target: ScFus1
# Assay: as above
# How it was run: as §1
row,Binder,SPOT peptide array binding signal intensity
1,HGKRRAPLLLAKLDV,136

# Target: ScHof1
# Assay: as above
# How it was run: as §1
row,Binder,SPOT peptide array binding signal intensity
1,HGKRRAPLLLAKLDV,0.5

# Target: ScHse1
# Assay: as above
# How it was run: as §1
row,Binder,SPOT peptide array binding signal intensity
1,HGKRRAPLLLAKLDV,732

# Target: ScLsb1
# Assay: as above
# How it was run: as §1
row,Binder,SPOT peptide array binding signal intensity
1,HGKRRAPLLLAKLDV,≤ 0

# Target: ScLsb2
# Assay: as above
# How it was run: as §1
row,Binder,SPOT peptide array binding signal intensity
1,HGKRRAPLLLAKLDV,≤ 0

# Target: ScLsb3
# Assay: as above
# How it was run: as §1
row,Binder,SPOT peptide array binding signal intensity
1,HGKRRAPLLLAKLDV,16.5

# Target: ScLsb4
# Assay: as above
# How it was run: as §1
row,Binder,SPOT peptide array binding signal intensity
1,HGKRRAPLLLAKLDV,≤ 0

# Target: ScMyo3
# Assay: as above
# How it was run: as §1
row,Binder,SPOT peptide array binding signal intensity
1,HGKRRAPLLLAKLDV,1

# Target: ScMyo5
# Assay: as above
# How it was run: as §1
row,Binder,SPOT peptide array binding signal intensity
1,HGKRRAPLLLAKLDV,5.5

# Target: ScNbp2
# Assay: as above
# How it was run: as §1
row,Binder,SPOT peptide array binding signal intensity
1,HGKRRAPLLLAKLDV,210

# Target: ScPex13
# Assay: as above
# How it was run: as §1
row,Binder,SPOT peptide array binding signal intensity
1,HGKRRAPLLLAKLDV,≤ 0

# Target: ScRvs167
# Assay: as above
# How it was run: as §1
row,Binder,SPOT peptide array binding signal intensity
1,HGKRRAPLLLAKLDV,11.3

# Target: ScSho1
# Assay: as above
# How it was run: as §1
row,Binder,SPOT peptide array binding signal intensity
1,HGKRRAPLLLAKLDV,186

# Target: ScSla1-D1-D2
# Assay: as above
# How it was run: as §1
row,Binder,SPOT peptide array binding signal intensity
1,HGKRRAPLLLAKLDV,126

# Target: ScSla1-D3
# Assay: as above
# How it was run: as §1
row,Binder,SPOT peptide array binding signal intensity
1,HGKRRAPLLLAKLDV,20.5

# Target: SpAbp1-D1
# Assay: as above
# How it was run: as §1
row,Binder,SPOT peptide array binding signal intensity
1,HGKRRAPLLLAKLDV,55

# Target: SpBbc1
# Assay: as above
# How it was run: as §1
row,Binder,SPOT peptide array binding signal intensity
1,HGKRRAPLLLAKLDV,0.5

# Target: SpBzz1-D1
# Assay: as above
# How it was run: as §1
row,Binder,SPOT peptide array binding signal intensity
1,HGKRRAPLLLAKLDV,204
